Data taken from PubChem BioAssay AID2685 (National Center for Advancing Translational Sciences (NCATS), 2010).
Out of some 320,000 compounds screened, about 2,100 (0.66%) were called active. Inconclusive results (about 53%) are left out. Calls come from the whole dose curve; as a rule, active = well fitted inhibition curve with a large enough effect in the signal ratio, with a control signal flat (not every such curve was filed as active); inconclusive = small, poorly fitted or top-dose-only effect, or effect the other way, or a change in a side signal; inactive = flat fitted curve, though single readings scatter; the % refers to the signal ratio. For the sample, actives were picked, then their nearest neighbours and some compounds at random.

Test: qHTS Assay for Lipid Storage Modulators in Drosophila S3 Cells;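 for cell number change: cells counted by Cell Tracker Red CMTPX staining in the red channel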
Details: BODIPY lipid droplet fluorescence, 18-24 h, cells fed with added oleic acid; cell number change: measured here: cell count max response; series mostly up to 46.1 µM
Method in brief: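 Laser-scanning cytometry quantifies lipid droplet accumulation (500–530 nm total intensity; droplet/cell object ratio) in oleic acid-fed (400 uM added) Drosophila S3 cells treated with a concentration series. 20 uM Triacsin C defined 100% inhibition.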
Potency is the fitted concentration of half-maximal effect.

SMILES	Potency	cell number change
CC(C)C(c1nnnn1C1CCCC1)N(C)C1CCCCC1 (stereo not drawn)	5.17 µM (active)	-2.08%
O=C(COC(=O)c1ccccn1)Nc1cccc(Cl)c1Cl	inactive	-0.814%
COc1ccc(CCN(C)C(=O)c2cc(-c3ccccc3)nc3ccccc23)cc1OC	inactive	-2.7%
COc1cccc(NC(=O)CN(C)C(=O)c2ccccc2-c2nc3ccccc3s2)c1	inactive	-6.15%
COc1ccc(N2CCN(C(=O)c3ccc4c(=O)n(CCc5ccc(OC)c(OC)c5)c(=O)[nH]c4c3)CC2)cc1	inactive	-0.645%
COC(=O)C1C2C=CC3(CN(C(C)c4ccc(OC)cc4)C(=O)C13)O2 (stereo not drawn)	16.4 µM (active)	-5.31%
CCOC(=O)C1CCN(CCC(=O)Nc2ccc(Br)c(C)c2)CC1	inactive	0.794%
O=C(NC1=NCCS1)c1cccc(NC(=O)c2ccco2)c1	inactive	–
Cc1ccn2cc(-c3cccc(S(=O)(=O)N4CC(C)OC(C)C4)c3)nc2c1 (stereo not drawn)	inactive	5.5%
CCOC(=O)C1CCCCN1Cc1ccc(F)c(Br)c1 (stereo not drawn)	inactive	-23.6%
Cc1cc(O)c(C(C)C)cc1NC1=NS(=O)(=O)c2ccccc21	inactive	-1.35%
COc1ccc(CNC(=O)CN2C(=O)NC3(CCCCCC3)C2=O)cc1OC	inactive	-8.33%
CCCOc1ccc(Br)cc1CSC(=N)N	18.4 µM (active)	-27.5%
Cc1cc([N+](=O)[O-])ccc1NCc1ccccc1[N+](=O)[O-]	inactive	7.15%
Cc1ccc(NC(=O)CSc2ccccc2NC(=O)c2ccccc2)cc1Cl	20.6 µM (active)	-20%
COc1ccc(Nc2ncc(C#N)c(N)n2)c(OC)c1	inactive	3.36%
COc1ccc(NC(=S)NC(=O)C2CCC2)cc1	inactive	-5.57%
CN1CCN(CC(=O)c2cc(C(C)(C)C)c(O)c(C(C)(C)C)c2)CC1	inactive	15.8%
CCc1nc2ccccc2c(C(=O)OCC(=O)NCc2ccco2)c1C	inactive	16.5%
CC(Oc1ccc2c(-c3ccccc3)cc(=O)oc2c1)C(=O)NCC1CCC(C(=O)O)CC1 (stereo not drawn)	inactive	–
O=C(CNC(=O)c1ccco1)N=Nc1c(O)[nH]c2ccc([N+](=O)[O-])cc12	1.03 µM (active)	26.6%

SMILES	Potency	cell number change
CC(C)c1ccc(OCC(=O)NC(C)c2ccccc2)cc1 (stereo not drawn)	inactive	-6.3%
Cc1nnc(NC(=O)CSc2nc3ccccc3o2)s1	inactive	-14%
O=C(CSc1ccc(-c2ccccn2)nn1)N1CCCC1	inactive	4.79%
O=C(CSc1ccc(F)cc1)N1CCOCC1	inactive	7.13%
Clc1ccc(CNC2CCCC2)c(Cl)c1	inactive	-13.9%
CCOC(=O)C1CCN(c2cc3c(cc2NC(=O)c2ccc(F)cc2)n(C)c(=O)n3C)CC1	inactive	-8.96%
Cc1ccc(NC(=O)c2sc3nc4c(c(-c5ccco5)c3c2N)CCC4)cc1	inactive	-11.1%
Cc1ccc(N2CC(C(=O)NCCS(=O)(=O)N3CCN(c4ccc(F)cc4)CC3)CC2=O)cc1 (stereo not drawn)	2.06 µM (active)	-2.39%
Cc1nnc(-c2ccc(Oc3ccc(Br)cc3)c([N+](=O)[O-])c2)o1	inactive	2.33%
CCOC(=O)c1c(C)n(C)c2cc([N+](=O)[O-])c(O)c([N+](=O)[O-])c12	inactive	7.01%
COc1ccc(C2CC(=O)C3=C(C2)Nc2ccccc2N(C(=O)CCC(=O)O)C3c2ccc(F)cc2)cc1OC (stereo not drawn)	inactive	-2.28%
CCCCCn1c(=O)[nH]c2cc(C(=O)N3CCN(CC)CC3)ccc2c1=O	inactive	–
CCc1ccc(N2CC(C(=O)Nc3nccs3)CC2=O)cc1 (stereo not drawn)	inactive	-0.507%
CN(C)c1ccc(/C=N/NC(=O)c2nnn(-c3nonc3N)c2CN(C)c2ccccc2)cc1	inactive	24.5%
O=C(NCCCCO)c1ccc2c3c(cccc13)CC2	inactive	-6.57%
CCN(C(=O)COC(=O)/C(=C/c1ccccc1)n1nnnc1C)C1CCCCC1	7.31 µM (active)	-1.15%
CC(NC(=O)CN1c2cccc3cccc(c23)S1(=O)=O)c1ccc(S(N)(=O)=O)cc1 (stereo not drawn)	inactive	20.8%
COc1ccc(-c2nnc(SCC(=O)O)n2Cc2ccccc2)cc1	inactive	16.6%
O=C(Nc1cccc2ncccc12)c1ccc(-c2ccc(Br)cc2)o1	inactive	-12.1%
CCN=C1SC(C(=O)Nc2cccc(C)c2)CC(=O)N1CC (stereo not drawn)	inactive	-13.5%
CCCNC(=O)c1cccc(Br)c1	inactive	–

SMILES	Potency	cell number change
COC(=O)c1ccc(-c2c(-c3ccccc3)ncc3cc(F)ccc23)cc1	inactive	-9.19%
Cc1ccc(C(=O)c2c(NC(=O)CSc3nnc(N)s3)sc3c2CCCC3)cc1	18.4 µM (active)	-2.02%
Cn1c2ccccc2c(=O)c2cc(C#Cc3ccccn3)ccc21	inactive	-13.6%
O=C(COc1ccc(Cl)cc1Cl)N/N=C/C1CC=CCC1 (stereo not drawn)	1.84 µM (active)	-11.9%
COc1cc(NC(=O)N[C@H](C(=O)O)C(C)C)cc(OC)c1	5.8 µM (active)	-13.1%
COc1cccc(OC)c1NC(=O)C1CCCN1C(=O)NCc1ccccc1 (stereo not drawn)	29.1 µM (active)	-20.9%
O=C(O)CCCCCCCCCC(=O)c1cccs1	inactive	-19.9%
O=C(NCc1nc2ccccc2[nH]1)C1=C[C@H](c2csc3ccccc23)C[C@H](OCc2ccc(CO)cc2)O1	inactive	13.4%
Cn1c(=O)c2c(SCC(=O)N3CCOCC3)nc(-c3ccccc3Cl)nc2n(C)c1=O	inactive	-19.8%
Cc1ccc(NC(=O)CSc2nnc(-c3ccncc3)s2)cc1	inactive	5.56%
COC(=O)/C=C1/SC(=Nc2ccc(Cl)c(Cl)c2)NC1=O	inactive	7.13%
Cc1ccccc1C(=O)Nc1nnc(SCC(=O)NCc2ccco2)s1	inactive	-7.23%
O=C(O)c1ccc(N2N=C(c3ccccc3)CC2c2ccccc2)cc1 (stereo not drawn)	inactive	-6.08%
O=C(CSc1nc2ccccc2[nH]1)N1c2ccccc2Sc2ccccc21	16.4 µM (active)	-14%
CN1CCN(S(=O)(=O)c2cccc(C(=O)Nc3ccccc3N3CCCC3)c2)CC1	inactive	9.72%
CCCc1cc(=O)oc2cc(C)cc(OCC(=O)NCc3cccnc3)c12	inactive	-12.5%
COCC(C)NS(=O)(=O)c1ccc(C(=O)NCCCn2ccc3ccccc32)cc1 (stereo not drawn)	inactive	-2.38%
CS(=O)(=O)NCCCNc1ccc(C(F)(F)F)cc1[N+](=O)[O-]	inactive	2.05%
Cc1cc(NC(=O)CCN2C(=O)/C(=C\c3ccccc3)SC2=S)no1	inactive	-8.06%
